# Compound activity: PubChem BioAssay, National Center for Advancing Translational Sciences (NCATS)
# Rows were chosen to be rich in hits. Some 11% of all compounds tested hit in one or more screens of this group.
# AMA1 RON2 block: disrupts binding of P. falciparum AMA1 to RON2. AlphaScreen AMA1-biotinylated RON2 peptide binding. Potency, µM (titrated, usually from 58.2 µM), without a hit: top-dose activity change, negative = inhibition, usual class: inhibitors. actives 0.2% (n = 360,000). AID 720542;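 note: 0% = vehicle wells and -100% = peptide control; nearly all actives have a fitted effect of over 45% in size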
#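 AMA1 (3D7) with his tag at 25 nM final met compounds first, then biotinylated RON2 peptide at 25 nM; detection used donor plus acceptor beads, 10 µg/mL apiece, read by AlphaScreen after 30 min at room temperature.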
# Pf growth 96h: inhibits malaria parasite growth, 96 h | actives 6.9% (n = 320,000) | Potency, µM (highest dose often 28.7 µM), inactives show at the highest dose activity change, negative = inhibition, hits mostly inhibitors | P. falciparum luciferase reporter growth, 96 h | AID 504834; note: % is set by controls: 0 for no effect and ±100 for the full control effect
#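 Two parasite generations (96 h, 37 C, 5% CO2) of compound exposure in infected erythrocytes (0.05% parasitemia, 2% hematocrit). Luciferase-reporter P. falciparum; decreased luminescence indicates inhibited growth, aimed at apicoplast-acting delayed death.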
# NS1 function inh: blocks influenza NS1 protein function; Potency, µM (highest dose often 46.1 µM), for inactives: at the top dose activity, positive = more growth; actives 0.4% (n = 270,000); calls by dose curve; note: actives are rising curves; nearly all actives have a fitted effect of over 50% in size
#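 Growth recovery, yeast-based: influenza A NS1 expressed in S. cerevisiae causes slow growth, and suppressors are detected by OD600. The parent strain without NS1 is used as positive control.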
# Pf growth 48h: inhibits P. falciparum growth in the first generation, 48 h; actives 5.9% (n = 310,000); Potency, µM (series often up to 28.7 µM), inactives show at the highest dose activity change, negative = inhibition, usual class: inhibitors; P. falciparum luciferase growth in erythrocytes, 48 h; note: % is set by controls: 0 for no effect and ±100 for the full control effect
#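 Erythrocytes infected with P. falciparum carrying an integrated firefly luciferase reporter (2% hematocrit, 0.1% parasitemia final) were exposed to compounds in RPMI 1640 with 0.5% Albumax at 37 C, 5% CO2. Growth inhibition was scored as reduced luminescence.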
# Sm TGR inh: blocks Schistosoma mansoni thioredoxin glutathione reductase. Q962Y6. purified TGR, DTNB reduction, TNB absorbance 405 nm. Potency, µM (series often up to 114 µM), without a hit: top-dose activity change, negative = inhibition, most hits filed as inhibitors. actives 3% (n = 360,000). AID 485364; note: % is set by controls: 0 for no effect and ±100 for the full control effect; nearly all actives have a fitted effect of over 60% in size
#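 First, TGR (20 nM dispensed) and NADPH were mixed with compound. Second, a 15 min room-temperature incubation followed. Third, further NADPH and then DTNB were added to start the reaction. Finally, TNB absorbance was monitored kinetically.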
# Starred values were filed as active, the others as inactive; ? = inconclusive; / = no result shown; [ ] = dose if it differs, or a comment. Unless noted, calls come from the whole dose curve; as a rule, active = well fitted curve in the direction sought with a large enough effect; inconclusive = small, poorly fitted or top-dose-only effect, or another doubt; inactive = no such curve, though single readings can be large; an effect the other way counts as inactive or inconclusive. Potency is the fitted concentration of half-maximal effect.
SMILES,AMA1 RON2 block,Pf growth 96h,NS1 function inh,Pf growth 48h,Sm TGR inh
O=C(Nc1cccc(Cl)c1)Nc1nnc(CSCCOc2ccc(Cl)cc2)s1,-3%[11.6 µM],?,0%,12µM*,17%
Cc1ccc(NC(=O)c2ccc(-n3cccn3)c([N+](=O)[O-])c2)cc1,-10%,?,-26%,-12%,?
O=C(Nc1ccc(Cl)cc1F)c1cc(S(=O)(=O)NCc2ccc3c(c2)OCO3)ccc1F,/,/,/,/,7%
Cc1ncc(C23CC4CC(CC(C4)C2)C3)[nH]1,12%,39%,-2%,-16%,-9%
COc1ccc(-n2c(SCC(=O)N3CCC(C(=O)O)CC3)nc3ccccc3c2=O)cc1OC,19%,9%,16%,15%,-1%
CCN(CC)CCN1C(=O)C(=O)/C(=C(/O)c2c(C)[nH]c(C(=O)OC)c2C)C1c1ccc(C)o1 (centres undefined),16%,54%,0%,30%,20µM*
Cn1cnnc1SCC(=O)NCCC(c1ccccc1)c1ccccc1,9%,/,-1%,7%,-3%
Cc1ccc(NC(=S)NCCSc2ccc(Cl)cc2)cc1,21%,?,/,12µM*,-16%
CC1CCN(S(=O)(=O)c2ccc3c(c2)CCN3C(=O)Nc2ccc(Br)cc2)CC1,/,/,/,/,4%
COc1cccc(OCC(O)CNC2CCCC2)c1 (centres undefined),0%,?,7%,2%,11%
CCC(C)NC(=O)CS(=O)Cc1nc(-c2ccccc2C)oc1C (centres undefined),12%,-6%,2%,/,8.9µM*
COc1ccc(NC(=O)Nc2nnc(SCC(=O)Nc3cccc(C)c3C)s2)cc1,/,/,/,/,1%
CCCCCCCCN1C(=O)[C@H](CC(=O)NCc2ccc(C)o2)C[C@@]2(C(=O)OCC)CCC=C12,-19%,/,/,/,/
CCC(c1nnnn1-c1ccc2c(c1)OCCO2)N1CCN(c2ccccn2)CC1 (centres undefined),-10%,/,/,/,/
Cc1ccc(CSc2nc3ccncc3[nH]2)cc1,0%,?,-5%,/,3%
CC(C)C[C@H](NC(=O)c1nc[nH]c1C(=O)NC1CCN(C(=O)OC(C)(C)C)CC1)C(=O)OC(C)(C)C,119%,2.3µM*,3%,1.5µM*,-33%
CCN(/N=C/C=C/c1ccccc1)c1cc(=O)n(C)c(=O)[nH]1,3%,7.4µM*,3%,?,-8%
COc1ccc(CSc2nc(CSC)cc(N3CCOCC3)n2)cc1,-14%,?,-47%,12µM*,19%
O=C(Oc1cc(=O)oc2ccccc12)c1ccccc1,-4%,7%,5%,41%,7%
Cc1cccc(-n2c(C)cc(/C=N/n3cnnc3)c2C)c1,11%,?,-2%,0%,-25%
CCCc1cc(NCc2ccccn2)n2c(nc3ccccc32)c1C#N,23%,9%,/,1.9µM*,-2%
CCOC(=O)N1CCC(NC(=O)c2cc(C(=O)Nc3cccc(C(F)(F)F)c3)ccc2CO)CC1,2%,2.3µM*,/,-10%,-1%
Cc1cc(Oc2ncccc2[N+](=O)[O-])c2cc(Cl)ccc2n1,-9%,?,2%,-18%,-14%
CC(=O)c1c(N2CCN(Cc3ccccc3)CC2)[nH]c(-c2ccccc2)nc1=S,12%,-101%,0%,4.7µM*,-11%
CCOc1ccc(CCNc2ncnc3onc(-c4ccc(F)cc4)c23)cc1OCC,/,/,/,/,10%
SMILES,AMA1 RON2 block,Pf growth 96h,NS1 function inh,Pf growth 48h,Sm TGR inh
c1ccc(-c2onc(-c3ccco3)c2-c2ccc3[nH]ccc3c2)cc1,-16%,?,22%,-5%,45µM*
O=S(=O)(Nc1cccc2cn[nH]c12)c1ccc(F)cc1,-5%,110%,0%,11%,-12%
O=C(N/N=C/c1c(Cl)[nH]c2ccccc12)c1ccc2c(c1)OCCO2,25%,127%,-8%,51%,-10%
COc1ccccc1N1C(=O)NC(=O)/C(=C/c2ccc([N+](=O)[O-])s2)C1=O,-19%,17%,0%,16%,5.6µM*
COC(=O)C1=NNC2C(=O)N(c3ccc(C)cc3)C(=O)C12 (centres undefined),-2%,?,/,12%,0%
O=C(CN(CCO)c1ccccc1)Nc1cccc(S(=O)(=O)N2CCCC2)c1,17%,13µM*,/,-29%,-2%
C=CCN(c1cccc(C(F)(F)F)c1)S(=O)(=O)c1cccc(C(=O)OCC(=O)NCCC)c1,-1%,13µM*,2%,?,-3%
O/N=C\c1ccc(-c2ccccc2)o1,-21%,-25%,-10%,70%,2%
O=c1ccn(-c2cccc(C(F)(F)F)c2)nc1-c1ccn(-c2ccccc2F)n1,-13%,5.9µM*,2%,?,-1%
Cc1ncsc1C(=O)NCc1ccc(N2CCCC2=O)cc1,-5%,4.7µM*,-4%,/,3%[11.4 µM]
CCCCCCCCOC(=O)CCc1c(C)[nH]c(=S)[nH]c1=O,25%,38%,-7%,?,1%
CCNc1nc2c(c(=O)n(Cc3ccccc3)c(=O)n2C)n1Cc1ccccc1,-4%,24%,-11%,10µM*,0%
O=C(c1ccco1)N1CCN(S(=O)(=O)Cc2ccccc2Cl)CC1,5%,?,2%,17%,32µM*
O=C(CNS(=O)(=O)c1ccccc1)OCC(=O)c1c[nH]c2ccccc12,8%,4.1µM*,/,8.3µM*,-1%
Cc1ccc(S(=O)(=O)N(CC(=O)NC2CCCC2)c2cccc(C)c2)cc1,-1%,?,-33%,?,-11%
CC(=O)Nc1ccc(S(=O)(=O)N2CCN(c3nc(NC4CCCC4)c4ccccc4n3)CC2)cc1,-5%,?,-16%,2.1µM*,6%
COC(=O)c1sc2cccc(F)c2c1S(=O)(=O)N1CCN(c2cccc(C)c2)C(C)C1 (centres undefined),/,/,/,/,8%
CCC(C)c1ccccc1N1CC(C(=O)N2CCN(C(=O)c3ccco3)CC2)CC1=O (centres undefined),0%,?,/,?,-8%
COc1cccc(NC(C)(C)c2nnnn2-c2c(C)cccc2C)c1,-15%,-7%,-1%,8%,13%
O=c1oc2c(CN3CCCCC3)c(O)ccc2c2c1CCCC2,-4%,?,6%,/,-12%
CN(C(=S)Nc1ccccc1F)C1(c2ccccc2Cl)CCCCC1=O (centres undefined),-4%,?,6%,10µM*,-6%
COc1ccc(NCC(=O)Nc2ccc(Br)cc2F)c(OC)c1,-26%,?,-32%,?,?
Cc1ccc(NC(=O)C2(C)CCN2C(=O)C2CCCCC2)cc1C (centres undefined),-2%,/,/,/,/
O=C1c2nc3cc(-c4ccco4)[nH]n3c(=O)c2CN1Cc1ccccc1,-10%,-8%,15%,-17%,20µM*
